Here are results for 40 compounds from PubChem BioAssay (NCATS).

Results filed as inconclusive are left out. A call without a number means that no potency is given here. Active and inactive are the calls of the source. The call rests on the fitted dose curve; in most records, active means well fitted inhibition curve with a large enough effect; inconclusive means small, poorly fitted or top-dose-only effect; inactive means no such curve, though single readings can be large or run the other way.

For the assay, the target named is Retinaldehyde dehydrogenase 3 (Homo sapiens) (UniProt P47895). Briefly: qHTS for Inhibitors of the Aldehyde Dehydrogenase Family (ALDH1A3) Primary screen (AID 2061315). Conditions: ALDH inhibition qHTS; series mostly up to 56 µM.
Take `COc1ccc(Cn2c(C)nnc2-c2cnn(C)c2N)cc1OC`: the Potency result is “inactive”. On to `Cc1cc(NS(=O)(=O)c2cc3c(cc2N[C@@H](C)CO)NC(=O)CC3)ccc1F`, for which the Potency entry is “inactive”.

Consider `O=C(O)c1ccc(S(=O)(=O)N[C@@H](Cc2ccc(O)cc2)C(=O)O)cc1`, for which the Potency entry is “inactive”. Consider `Cc1ccc(-c2ccc(=O)n(CC(=O)NCCCc3ccccc3)n2)cc1`, for which the Potency result is “inactive”. For the compound `CCCC(C)NC(=O)Cn1nc(-c2ccc(C)cc2)ccc1=O` (stereo not given), the Potency entry was “inactive”. Turning to `COc1ccc(C2c3c(N)nc(Cc4ccccc4)nc3Oc3ccc4ccccc4c32)cc1OC` (stereo not given), the Potency result is “inactive”. As to `CC1=C(C(=O)Nc2ccon2)C(c2nn(C)cc2Cl)N=C(Nc2nc3ccccc3o2)N1` (stereo not given), the Potency result was “inactive”. As to `COc1ccccc1NS(=O)(=O)c1cc(NC(=O)c2ccccc2)ccc1N1CCCC1`, the Potency result was “inactive”. Regarding `Cc1cc(C)nc(NC(=S)N2CCN(c3cccc4ccccc34)CC2)c1`, the Potency entry was “inactive”. Turning to `Cc1ccccc1NC(=O)CN1C(=O)N/C(=C\c2cn(-c3cccc(C(=O)O)c3)cn2)C1=O`, the Potency entry was “inactive”.

On to `CC(C)(C)OC(=O)N[C@@H](Cc1ccc(O[S+](=O)([O-])c2cccc3cnccc23)cc1)C(=O)N1CCN(Cc2ccccc2)CC1`, for which the Potency entry was “inactive”. In the case of `CC(C)c1ccc(NC(=O)C(c2ccccc2)N(C)C(=O)Cc2c[nH]c3ccccc23)cc1` (stereo not given), the Potency entry is “inactive”. `CN1CCN(c2ccc(CNc3nn4c(=O)c5ccccc5nc4s3)cc2)CC1`: the Potency result was “inactive”. As for `O=C(Nc1ccc(-c2nc3ccccc3[nH]2)cc1)c1ccc(-c2ccccc2)cc1`, the Potency entry is “inactive”. Consider `O=c1c(Nc2ccc(F)c(C(F)(F)F)c2)c(Nc2nnc(-c3ccncc3)s2)c1=O`, for which the Potency entry is “inactive”.

Consider `CCOc1cc2c(cc1OCC)CN(C(=O)c1cc3sccc3n1Cc1ccccc1)CC2`, for which the Potency entry is “inactive”. As to `Cc1cc(C)nc(NC(=S)N2CCN(c3ccc4c(c3)OCO4)CC2)c1`, the Potency entry is “inactive”. Then `Cc1nc(CN(C)c2ncnc3cc(-c4ccc5c(c4)OCO5)ccc23)cs1`, with “inactive”; and `CNc1cccc(S(=O)(=O)N2CCCN(S(=O)(=O)c3ccc4c(c3)OCCO4)CC2)c1`, with “inactive”. Then `COc1ccnc(NCc2ccc(O)c3ncccc23)c1`, with “inactive”. As to `CN(C)c1ccc2c(=O)n3nc(Nc4ccc5c(c4)CCC5)sc3nc2c1`, the Potency result was “inactive”. With `O=C(Nc1ccc2ccccc2c1)Nc1nnc(-c2ccccn2)s1`, the Potency result was “inactive”. In the case of `Cc1ccc(NS(=O)(=O)c2ccc(-c3ccccc3)cc2)cc1C` it was “inactive”.

Take `CS(=O)(=O)c1ccc(C(=O)OCC(=O)N2CCN(Cc3ccccc3)CC2)cc1[N+](=O)[O-]`: the Potency result is “inactive”. With `O=C1CCc2cc([S+](=O)([O-])Nc3ccc(N[S+](=O)([O-])c4ccc5c(c4)CCC(=O)N5)cc3)ccc2N1`, the Potency result is “inactive”.

In the case of `COc1ccc(C2c3ccc(OCc4ccccc4)cc3Oc3ncn(CCN4CCOCC4)c(=N)c32)cc1OC` (stereo not given), the Potency result was “inactive”.

On to `O=C(CN1C(=O)N/C(=C\c2cccn2-c2cccc(C(=O)O)c2)C1=O)Nc1ccc(Cl)cc1`, for which the Potency entry is “inactive”. Then `O=C(Cc1ccc(Cl)c(Cl)c1)Nc1ccc(S(=O)(=O)Nc2cncnc2)cc1`, with “inactive”; and `c1csc(CNc2ncnc3cc(-c4ccc5c(c4)OCO5)ccc23)c1`, with “inactive”; and `FC(F)(F)c1ccccc1-c1nc(NCc2ccc(-c3ccc4c(c3)OCCO4)cc2)c2ccccc2n1`, with “inactive”. As to `CC(C)Oc1ccc(-c2csc(N3CCC(C(N)=O)CC3)n2)cc1`, the Potency entry is “inactive”. On to `Cc1ccc(NS(=O)(=O)c2ccc3c(c2)CCO3)cc1C`, for which the Potency result was “inactive”. In the case of `Cc1ccc(CN(C)c2nc(-c3ccccc3C(F)(F)F)nc3ccccc23)cc1` it was “inactive”. Then `CC(=O)Nc1sc2c(c1-c1cc3ccccc3s1)CCNC2`, with “inactive”; and `COC(=O)C1C(CC(C)=O)C=CC(O)C12Oc1cc(C)cc(O)c1C2=O` (stereo not given), with “inactive”; and `Cn1c2cc([N+](=O)[O-])sc2c2cnn(Cc3ccccc3F)c(=O)c21`, with “inactive”. As to `O=C1CCc2cc(S(=O)(=O)Nc3ccccn3)ccc2N1`, the Potency entry was “inactive”. Then `N#Cc1c(-c2ccc(C(F)(F)F)cc2)no[n+]1[O-]`, with “inactive”.

With `CN(C)c1ccc(C(=O)OCC#CCSc2nnc(-c3cccc4ccccc34)o2)cc1`, the Potency result is “inactive”. Then `Cc1ccsc1CN(C)c1ncnc2ccc(-c3ccc(CO)o3)cc12`, with “inactive”.
